CHX counter: affects cycloheximide protein synthesis inhibition readout, counter-screen; AID 2314; cell reporter, cycloheximide protein synthesis inhibition counterscreen; max response, %; actives 12% (n = 300,000); in the data active = max response mostly above about 13%, no sharp cut-off; inactive = mostly below about 14%; note: read at 38.3 µM for the half of the compounds with a filed dose; 0% is about no effect
Pf growth 48h: inhibits P. falciparum growth in the first generation, 48 h. P. falciparum luciferase growth in erythrocytes, 48 h. Potency, µM (top dose mostly 28.7 µM), for the others: at the top dose activity change, negative = inhibition, actives largely listed as inhibitors. actives 5.9% (n = 310,000). AID 504832; note: potency is the fitted concentration of half-maximal effect; % is set by controls: 0 for no effect and ±100 for the full control effect
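First compound was added to culture medium, then infected red cells at 0.1% parasitemia and 2% hematocrit (final). After incubation at 37 C under 5% CO2, luciferase detection reagent was dispensed and light output recorded.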
NS1 function inh: inhibitors of influenza NS1 protein function. Potency, µM (top dose mostly 46.1 µM), for inactives: top-dose activity, positive = more growth. actives 0.4% (n = 270,000). AID 2326; calls by dose curve; note: potency is the fitted concentration of half-maximal effect; actives are rising curves; nearly all actives have a fitted effect of over 50% in size
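Read-out: OD600 growth recovery of NS1-expressing budding yeast. Cells grown overnight at 30C in -URA glucose medium, washed, resuspended and diluted 1:100 in 2% galactose assay medium, pH 6.0. Same strain lacking NS1 served as positive control.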
Pf growth 96h: P. falciparum growth inhibition at 96 hour, primary screen for plastid delayed-death inhibitors; Potency, µM (series often up to 28.7 µM), for the others: at the top dose activity change, negative = inhibition, actives largely listed as inhibitors; P. falciparum luciferase reporter growth, 96 h; actives 6.9% (n = 320,000); note: potency is the fitted concentration of half-maximal effect; % is set by controls: 0 for no effect and ±100 for the full control effect
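Two parasite generations (96 h, 37 C, 5% CO2) of compound exposure in infected erythrocytes (0.05% parasitemia, 2% hematocrit). Luciferase-reporter P. falciparum; decreased luminescence indicates inhibited growth, aimed at apicoplast-acting delayed death.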
Shiga toxin inh: Shiga toxin inhibition | inhibition, % at 38.7 µM | Vero cells, Shiga toxin protein synthesis inhibition reporter | actives 9.2% (n = 290,000); in the data active = inhibition mostly above about 28%, no sharp cut-off; inactive = mostly below about 43%; note: 0% is about no effect
Sm TGR block: inhibitors of Schistosoma mansoni thioredoxin glutathione reductase; purified TGR, DTNB reduction, TNB absorbance 405 nm; Potency, µM (highest dose often 114 µM), for the others: at the highest dose activity change, negative = inhibition, usual class: inhibitors; actives 3% (n = 360,000); AID 485364; note: potency is the fitted concentration of half-maximal effect; % is set by controls: 0 for no effect and ±100 for the full control effect; nearly all actives have a fitted effect of over 60% in size
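Kinetic colorimetric format: TGR-catalysed, NADPH-driven DTNB reduction monitored via TNB absorbance. Enzyme dispensed at 20 nM; compound exposure 15 min at room temperature before reaction start.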
Numbers without * were called inactive; [ ] = remark or other dose. Rows were chosen to be rich in hits. Some 21% of all compounds tested hit in one or more screens of this group. Unless noted, calls come from the whole dose curve; as a rule, active = well fitted curve in the direction sought with a large enough effect; inconclusive = small, poorly fitted or top-dose-only effect, or another doubt; inactive = no such curve, though single readings can be large; an effect the other way counts as inactive or inconclusive.

How did C=CCN1C(=O)NC(=O)/C(=C/c2cnc(SC)nc2)C1=O do in these assays?
CHX counter: -6.6; Pf growth 48h: 32.1%; NS1 function inh: 18.8%; Pf growth 96h: inconclusive; Shiga toxin inh: -5.5; Sm TGR block: inconclusive

Results for Cc1nn(-c2ccccc2)c(Cl)c1C(=O)N(C)CC(=O)Nc1cccc(F)c1 ?
Pf growth 48h: inconclusive; Pf growth 96h: -12.2%; Sm TGR block: -1.7%

Results for COc1cc(NC2c3ccccc3C(=O)N2c2cc(C)ccn2)cc(OC)c1OC (centres undefined) ?
CHX counter: 22.8*; NS1 function inh: 11.9%; Pf growth 96h: inconclusive; Shiga toxin inh: 58.3*; Sm TGR block: -3.4%

How did Cc1ccc2c(C)c(C(=O)NCCN3CCCC(O)C3)oc2c1C (centres undefined) do in these assays?
CHX counter: 9.8; Pf growth 48h: -7.8%; NS1 function inh: -5.9%; Pf growth 96h: 24.1%; Shiga toxin inh: 4.5; Sm TGR block: -12.9%

How did O=C(NN1C(=O)/C(=C/C=C/c2ccco2)SC1=S)c1ccncc1 do in these assays?
CHX counter: 3.0; Pf growth 48h: -62.1%; NS1 function inh: 13.8%; Pf growth 96h: 14.4%; Shiga toxin inh: -12.0; Sm TGR block: 3.16µM*

Results for Clc1cccc(CN2C3=NCCCN3c3ccccc32)c1 ?
CHX counter: -3.0; Pf growth 48h: -17.0%; NS1 function inh: -1.4%; Pf growth 96h: inconclusive; Shiga toxin inh: 0.8; Sm TGR block: 13.0%

Results for O=C(Nc1cccc(Cl)c1)Nc1ccc2nccnc2c1 ?
CHX counter: 31.2*; Pf growth 48h: -7.3%; NS1 function inh: -0.2%; Pf growth 96h: inconclusive; Shiga toxin inh: 54.8*; Sm TGR block: -14.9%

What do the screens show for `O=C(NN1C(=O)NC2(CCCCC2)C1=O)c1ccc(Cl)s1`?
Pf growth 48h: 3.9%; Pf growth 96h: -24.9%; Sm TGR block: -16.2%

Results for Oc1ccc2ccccc2c1C=Nc1cc(C(F)(F)F)ccc1N1CCCC1 ?
CHX counter: 14.0; Pf growth 48h: inconclusive; NS1 function inh: 0.5%; Pf growth 96h: 25.3%; Shiga toxin inh: 50.8*; Sm TGR block: -18.7%

Results for COc1cc(OC)c(NC2=CC(=O)C(=O)c3ccccc32)cc1Cl ?
CHX counter: 10.3; Pf growth 48h: 0.329µM*; NS1 function inh: -3.4%; Pf growth 96h: 53.4%; Shiga toxin inh: 3.7; Sm TGR block: inconclusive

What do the screens show for `C/C(=N\NC(=O)c1ccncc1)c1c(O)n(-c2ccccc2)c(=O)[nH]c1=O`?
CHX counter: 7.8; Pf growth 48h: -6.8%; NS1 function inh: -2.2%; Pf growth 96h: 8.5%; Shiga toxin inh: -12.9; Sm TGR block: -24.5%

How did COc1cc(NC(C)CCc2ccccc2)cc(OC)c1OC (centres undefined) do in these assays?
CHX counter: -2.8; Pf growth 48h: -21.7%; NS1 function inh: inconclusive; Pf growth 96h: 3.7µM*; Shiga toxin inh: -7.7; Sm TGR block: 0.0%

How did Cc1cc(/C=C2/SC(=O)NC2=O)c(C)n1-c1ccc(N2CCOCC2)cc1 do in these assays?
CHX counter: 8.2; Pf growth 48h: -28.8%; NS1 function inh: 4.8%; Pf growth 96h: -6.7%; Shiga toxin inh: 23.5; Sm TGR block: -16.0%

Results for O=C(Nc1nc2ccccc2[nH]1)C12CC3CC(CC(C3)C1)C2 ?
CHX counter: 39.9*; Pf growth 48h: inconclusive; NS1 function inh: -0.2%; Shiga toxin inh: 63.2; Sm TGR block: 2.8%

Results for COc1ccc(C(=O)CSc2nc(N)nc(SC)c2C#N)cc1 ?
CHX counter: 3.2; NS1 function inh: -10.3%; Pf growth 96h: -23.3%; Shiga toxin inh: 5.3; Sm TGR block: -3.1%

Results for CCC(C)n1c(-c2ccco2)nc2nc3ccccc3nc21 (centres undefined) ?
CHX counter: 13.7; Pf growth 48h: inconclusive; NS1 function inh: -28.7%; Pf growth 96h: 10.4µM*; Shiga toxin inh: 6.1; Sm TGR block: 0.2%

Results for Cc1ccc(SCC(=O)NCc2ccco2)cc1 ?
CHX counter: 17.1*; Pf growth 48h: inconclusive; NS1 function inh: 1.4%; Pf growth 96h: inconclusive; Shiga toxin inh: 39.6; Sm TGR block: inconclusive

Results for Cc1ccc(-n2[nH]c3c4c(ccc3c2=O)C(=O)c2ccccc2C4=O)cc1 ?
CHX counter: -1.4; Pf growth 48h: 22.7%; NS1 function inh: 1.7%; Pf growth 96h: 30.2%; Shiga toxin inh: -15.5; Sm TGR block: -2.5%

Results for COc1cc(-c2noc(-c3ccc(NCc4cccnc4)c([N+](=O)[O-])c3)n2)cc(OC)c1OC ?
Sm TGR block: 0.6%
